Screening data (PubChem)
G9a inh = G9a (human) methyltransferase inhibition. G9a H3K9 monomethylation, AlphaScreen, 2 h. Potency, µM (doses to about 102 µM), for the others: at the highest dose activity, negative = inhibition, usual class: inhibitors. actives 8.8% (n = 350,000); note: % is set by controls: 0 for no effect and ±100 for the full control effect; nearly all actives have a fitted effect of over 75% in size
Target sequence (Q96KQ7 913-1193 limits assumed): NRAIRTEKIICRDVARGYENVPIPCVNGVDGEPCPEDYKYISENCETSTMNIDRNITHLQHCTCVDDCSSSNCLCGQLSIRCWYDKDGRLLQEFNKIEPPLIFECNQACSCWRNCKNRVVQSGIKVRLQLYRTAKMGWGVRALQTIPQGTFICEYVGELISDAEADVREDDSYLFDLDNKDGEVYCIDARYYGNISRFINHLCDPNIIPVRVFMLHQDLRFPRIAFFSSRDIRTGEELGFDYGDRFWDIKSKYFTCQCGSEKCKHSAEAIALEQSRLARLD
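AlphaScreen detection with an anti-monomethyl H3K9 antibody quantified product after a 2 h room-temperature reaction containing 500 nM biotinylated H3K9 peptide, 20 µM SAM and 20 nM enzyme, which had been preincubated 15 min with compound.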
Sfp inh = inhibitors of Bacillus subtilis Sfp phosphopantetheinyl transferase. Biochemical Sfp PPTase activity, qHTS. AID 1490. Potency, µM, inactives show largest response in the series, negative = inhibition, hits mostly inhibitors. Q9F4F7. actives 3.5% (n = 310,000);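 note: the enzyme is Sfp with the accession as filed and its product quenches rhodamine fluorescence; 0% = enzyme reaction without inhibitor and -100% = no enzyme wells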
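Fluorescence-quenching assay: 15 nM Sfp-PPTase preincubated 15 min at room temperature with compound, then 5 uM rhodamine-CoA and 12.5 uM BHQ-2-labelled YbbR peptide added. Fluorescence (ex 525/em 598 nm) read at start and after 30 min; difference gives rate.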
JMJD2A Tudor inh = JMJD2A Tudor domain (human) inhibition. O75164. AlphaScreen JMJD2A-Tudor / H3K4me3 peptide binding. Potency, µM (highest dose often 114 µM), for inactives: top-dose activity change, negative = inhibition, hits mostly inhibitors. actives 4.4% (n = 390,000). AID 504339; note: % is set by controls: 0 for no effect and ±100 for the full control effect; nearly all actives have a fitted effect of over 50% in size
HP1b chromo inh = blocks HP1-beta chromodomain binding to methylated histone tails; P83916; AlphaScreen HP1-beta / biotin-H3K9me3 peptide binding; Potency, µM (doses to about 114 µM), for the others: at the highest dose activity change, negative = inhibition, actives largely listed as inhibitors; actives 0.56% (n = 390,000); note: nearly all actives have a fitted effect of over 70% in size
Target sequence (P83916 whole entry, looked up): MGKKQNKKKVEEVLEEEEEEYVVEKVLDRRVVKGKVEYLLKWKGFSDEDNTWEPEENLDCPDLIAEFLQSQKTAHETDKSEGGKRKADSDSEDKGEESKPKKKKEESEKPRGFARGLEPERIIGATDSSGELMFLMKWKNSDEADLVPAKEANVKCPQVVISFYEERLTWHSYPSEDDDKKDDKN
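AlphaScreen: HP1-beta (50 nM) preformed 30 min with biotin-H3(1-18)K9me3 peptide (50 nM) in PBS pH 7.4, 0.01% Tween-20. Compound added for 30 min at RT, then streptavidin donor/nickel chelate acceptor beads (10 ug/mL) for 30 min.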
BAZ2B block = blocks human BAZ2B. actives 4.4% (n = 360,000). AID 504333. AlphaScreen BAZ2B-H3K14Ac peptide displacement. Potency, µM (doses to about 114 µM), inactives show top-dose activity change, negative = inhibition, most hits filed as inhibitors; note: % is set by controls: 0 for no effect and ±100 for the full control effect; nearly all actives have a fitted effect of over 60% in size
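Complex of BAZ2B and biotin-H3K14Ac (50 nM apiece) forms over 30 min at RT, then faces library compounds up to 110 uM for another 30 min; AlphaScreen beads added, 20 min dark incubation, luminescence read.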
PLK1 PBD block = blocks phosphopeptide binding to human PLK1 polo-box domain; P53350; Plk1 PBD binding of FITC phosphopeptide, fluorescence polarization; Potency, µM, without a hit: max response, negative = inhibition, actives largely listed as inhibitors; actives 2.8% (n = 360,000); note: series mostly up to about 57 µM; % is set by controls: 0 for no effect and ±100 for the full control effect; nearly all actives have a fitted effect of over 65% in size
Numbers without * were called inactive; ? = inconclusive; · = no result shown; [ ] = dose if it differs, or a comment. Rows were chosen to be rich in hits. Some 12% of all compounds tested hit in one or more screens of this group. Calls come from the whole dose curve; as a rule, active = well fitted curve in the direction sought with a large enough effect; inconclusive = small, poorly fitted or top-dose-only effect, or another doubt; inactive = no such curve, though single readings can be large; an effect the other way counts as inactive or inconclusive. Potency is the fitted concentration of half-maximal effect.

SMILES	G9a inh	Sfp inh	JMJD2A Tudor inh	HP1b chromo inh	BAZ2B block	PLK1 PBD block
CC(C)C(NC(=O)C12CC3CC(CC(C3)C1)C2)C(=O)NC1=NCCS1 (stereo unspecified)	43.3%[12.7 µM]	1.4%	·	·	-29.3%	·
O=C(O)/C=C/C(=O)Nc1ccc(Oc2ncnc3cc(Cl)ccc23)nc1	?	79.4µM*	-20.3%	-6.4%	-10.4%	-15.6%
N#Cc1c(NC(=O)c2cc(C3CC3)on2)sc2c1CCC2	39.8µM*	?	-31.2%	-15.8%	-10.4%	26.7µM*
CCOC(=O)N1CCN(S(=O)(=O)N2CCCC(C(=O)NCCCN3CCCCC3CC)C2)CC1 (stereo unspecified)	19.3%	10.4%	-0.7%	?	0.4%	1.4%
COc1ccc(Cl)cc1NCCC(O)c1ccc(F)cc1 (stereo unspecified)	35.5µM*	1.4%	?	-0.7%	?	-11.7%
CCCCc1c(O)cc(C)[nH]c1=O	13.6%	19.3%	10.0%	32.8%[57 µM]	0.2%	-2.7%
CCCN(CC(=O)Nc1ccc(F)c(F)c1F)C(=O)C1=COCCO1	56.2µM*	·	2.6%	38.4%	-10.0%	-3.4%
COc1ccc(S(=O)(=O)N2CCCCC2)cc1NC(=O)c1ccc([N+](=O)[O-])o1	1.3%	14.9%	-5.5%	32.9%	-5.6%	-10.0%
Cc1nc(SC(C)C(=O)NCC2CCCO2)c2cc(-c3ccccc3)sc2n1 (stereo unspecified)	0.7%[0.501 µM]	·	-0.7%	51.1%	-8.5%	-6.5%
NCCC(O)C(=O)NC1C[C@@H](N)[C@H](O[C@@H]2OC(CN)C(O)C(O)C2O)C(O)[C@H]1O[C@H]1OC(CO)C(O)C(N)C1O (stereo partly specified)	15.5%[2.33 µM]	-4.7%	·	·	·	·
O=C(O)CCCC(=O)NCc1c(Cl)cccc1Sc1ccc(Cl)cc1	·	79.4µM*	-7.8%	18.1%	2.7%	-1.4%
Cc1ccc(S(=O)(=O)Nc2c(O)ccc3ccccc23)cc1	·	·	?	?	·	6.7µM*
COCCN(CCOC)c1ncnc2c1c(-c1ccccc1)cn2-c1ccc(C)c(Cl)c1	-33.5%[59 µM]	·	-24.5%	26.6%	?	·
O=c1[nH]c2ccccc2nc1CCc1ccccc1	0.9%	6.3%	-8.8%	-14.8%	-1.4%	26.7µM*
S=C(NCc1ccncc1)Nc1ccc(Cl)cc1Cl	-27.6%	5.9%	-1.4%	60.6%	-36.9%	-28.3%
CSC1=NCCN1C(=O)C(C)Oc1ccccc1 (stereo unspecified)	9.1%[59 µM]	8.3%	-26.2%	18.6%	-4.2%	29.9µM*
CC1CCCCC1NC(=O)/C(C#N)=C/c1ccccc1F (stereo unspecified)	21.2%[59 µM]	-44.8%	3.5%	50.0%	-2.7%	?
CC(C)C(=O)Nc1cccc(NC(=S)NC(=O)c2ccccc2Cl)c1	-49.9%[59 µM]	4.2%	-30.2%	33.6%	-22.1%	-9.4%
CCOC(=O)c1ccc(S(=O)(=O)Nc2nc3cc(S(=O)(=O)NC4=NCCCCC4)ccc3s2)cc1	3.55µM*	28.2µM*	89.1µM*	-21.5%	·	23.8µM*
Cc1nc(-c2ccc(F)cc2)c(CC(=O)N(C)CC(=O)Nc2ccccc2Br)s1	8.5%[2.33 µM]	·	-20.7%	4.8%	-2.6%	-2.3%
Cc1occc1C(=O)NNC(=O)Nc1ccc(Cl)c(Cl)c1	0.3%[59 µM]	-28.0%	50.1µM*	-7.7%	-3.5%	6.7µM*
CCNC(=O)CCSc1nnc(-c2ccncc2)o1	0.2%	20.2%	-11.2%	0.5%	-18.4%	-12.0%
C/C(CC(=O)NC(C)(C)C)=N\NC(N)=S	3.98µM*	35.5µM*	?	?	?	-4.8%
O=C(CSc1n[nH]c(-c2ccncc2)n1)Nc1ccccc1C(F)(F)F	25.1µM*	-14.2%	-34.5%	3.8%	4.8%	-17.8%
O=C(Cc1c[nH]c2ccccc12)Nc1cccc(S(=O)(=O)N2CCCCC2)c1	44.7µM*	12.7%	·	·	?	·
SMILES	G9a inh	Sfp inh	JMJD2A Tudor inh	HP1b chromo inh	BAZ2B block	PLK1 PBD block
CN(C)S(=O)(=O)c1cccc(NC(=S)N/N=C/c2ccco2)c1	-24.9%	15.8%	-32.6%	-5.1%	-28.1%	-11.4%
COc1ccccc1NC(=O)c1ccc(NC(=O)COC(=O)C2(C)CC2(Cl)Cl)cc1 (stereo unspecified)	-3.5%[59 µM]	14.4%	79.4µM*	2.9%	-7.4%	21.2µM*
COc1ccc(-c2nc(-c3ccccc3)ncc2S(C)(=O)=O)cc1	16.9%[12.7 µM]	7.9%	?	6.7%	-3.8%	26.7µM*
COc1ccccc1C(=O)Nc1nnc(S(=O)(=O)N2CCC(C)CC2)s1	79.4µM*	5.0%	-11.3%	59.4%	-4.0%[57.1 µM]	-10.6%
CNC(=S)NNC(=O)c1sc(-c2cc(C)on2)nc1C	-0.2%[59 µM]	9.1%	-28.9%	11.4%	-17.1%	2.5%
O=C(NC(=S)N(Cc1ccccc1)c1ccccn1)C1CCCCC1	28.2µM*	-1.5%	-6.4%	27.7%	-4.7%	?
Cc1ccc(NC2c3ncccc3C(=O)N2Cc2cccs2)cc1 (stereo unspecified)	44.7µM*	-9.0%	14.1µM*	-9.5%	·	21.2µM*
CN(CC(=O)N1CC=C(c2ccccc2)CC1)S(=O)(=O)c1ccc2c(c1)c(=O)n(C)c(=O)n2C	44.7µM*	-13.7%	-16.6%	43.2%	11.3%	-23.4%
Cc1ccnc(NC(c2ccccc2O)c2oc(CO)cc(=O)c2O)c1 (stereo unspecified)	0.891µM*	10µM*	-16.7%	1.0%	?	?
Cc1ccc(OCCNCC(O)COc2ccccc2)cc1 (stereo unspecified)	?	-20.9%	56.2µM*	-11.4%	50.1µM*	1.2%
Cc1cc2c(s1)c1cnn(Cc3ccc(F)c(F)c3)c(=O)c1n2C	·	·	-12.3%	·	·	·
C=C(C)Cn1c(SCC(=O)N/N=C/c2cccc(O)c2)nc2ccccc2c1=O	-0.9%[59 µM]	10.6%	-11.7%	16.3%	-8.4%	-6.7%
O=C(Nc1cc(Cl)ccc1Cl)C1(c2cccs2)CCOCC1	5.3%[59 µM]	·	17.2%	57.3%	56.3%	·
CCN(CC)CCSc1nc2ccccc2c(=S)n1-c1ccccc1	?	-7.4%	50.1µM*	?	?	23.8µM*
CC1CCN(C(=O)C2CCN(S(=O)(=O)c3cccc4nonc34)CC2)CC1	-8.5%	6.5%	-4.3%	32.3%	9.2%	1.5%
O=C(CN1C(=O)NC(Cc2c[nH]c3ccccc23)C1=O)Nc1cccc(S(=O)(=O)N2CCCCCC2)c1 (stereo unspecified)	?	14.8%	?	-13.7%	?	-2.5%
COc1cc(O)c(C=Nc2ccccc2NS(=O)(=O)c2ccc(C)cc2)c(OC)c1	·	·	-22.9%	15.8%	·	20.2%
